# This is part of a sample that, as a whole, favours compounds with a hit. Of some 79,000 tested, about 15% had one in any assay. Unmarked numbers belong to inactive results. The source made the active and inactive calls. Cut-off read from the data, not from the text of the source: active = growth inhibition above about 70%; inactive = the rest.
# Experiments:
# [1] = NCI Yeast Anticancer Drug Screen. Data for the rad52 strain (AID 147);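 note: 0% = growth of vehicle-treated control cultures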; conditions: S. cerevisiae rad52 mutant growth inhibition, active compounds read high
# Summary of the method: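 Compounds are applied to a genetically defined yeast strain lacking normal DNA damage repair, and inhibition of growth is expressed relative to cultures given vehicle only.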
# [2] = NCI Yeast Anticancer Drug Screen. Data for the wt1 strain (AID 149);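 note: 0% = growth of vehicle-treated wt1 cultures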; conditions: S. cerevisiae wt1 strain (SPY 50644) growth inhibition, active compounds read high
# Summary of the method: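 Yeast wt1 strain exposed to compounds; growth inhibition measured relative to vehicle-treated controls.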
# [3] = NCI Yeast Anticancer Drug Screen. Data for the rad50EPP+ strain (AID 151);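 note: 0% = growth of vehicle-treated control cultures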; conditions: S. cerevisiae rad50 mutant strain, active compounds read high
# Summary of the method: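 Compounds were applied to the rad50EPP+ yeast strain, which bears a defined DNA repair alteration, and growth inhibition was determined relative to vehicle-treated cultures.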
# [4] = NCI Yeast Anticancer Drug Screen. Data for the mgt1 strain (AID 153); conditions: S. cerevisiae mgt1 mutant growth inhibition, active compounds read high
# Summary of the method: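 Strain: mgt1 yeast, one of a set carrying defined DNA damage repair or cell cycle control alterations. Compound-treated growth compared with vehicle.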
# [5] = NCI Yeast Anticancer Drug Screen. Data for the rad50 strain (AID 155);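 note: 0% = growth of vehicle-only cultures of the same strain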; conditions: S. cerevisiae rad50 strain growth inhibition, active compounds read high
# Summary of the method: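 Yeast carrying a defined DNA repair defect were exposed to test compounds, and growth was compared with vehicle-treated controls to give percent inhibition.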
# [6] = NCI Yeast Anticancer Drug Screen. Data for the mec2-1 strain (AID 157); conditions: S. cerevisiae mec2-1 strain, active compounds read high
# Summary of the method: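 Strain: mec2-1 (DNA repair/cell cycle alteration). Compound exposure, then growth measured; inhibition expressed relative to vehicle.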
# [7] = NCI Yeast Anticancer Drug Screen. Data for the sgs1 mgt1 strain (AID 161);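 note: 0% = growth of cultures given vehicle only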; conditions: S. cerevisiae sgs1 mgt1 strain, active compounds read high
# Summary of the method: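 Mutant yeast exposed to compound; growth scored against vehicle-only wells.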
# [8] = NCI Yeast Anticancer Drug Screen. Data for the CLN2oe strain (AID 163);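 note: 0% = growth of vehicle-only control cultures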; conditions: S. cerevisiae CLN2oe strain, active compounds read high
# Summary of the method: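 Growth of a genetically modified yeast strain is measured after compound exposure and compared with cultures given vehicle alone.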
# [9] = NCI Yeast Anticancer Drug Screen. Data for the cln2 rad14 strain (AID 165);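 note: 0% = growth equal to vehicle treated cultures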; conditions: S. cerevisiae cln2 rad14 strain, active compounds read high
# Summary of the method: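 Compounds are applied to the cln2 rad14 yeast strain, and growth is then compared with that of vehicle-treated cultures to give inhibition.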
# [10] = NCI Yeast Anticancer Drug Screen. Data for the bub3 strain (AID 167); conditions: S. cerevisiae bub3 mutant strain, active compounds read high
# Summary of the method: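 Compounds were applied to a genetically altered yeast strain carrying a cell-cycle control defect. Growth inhibition was scored against vehicle-treated controls.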
# [11] = NCI Yeast Anticancer Drug Screen. Data for the wt2 strain (AID 169);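 note: 0% = growth of vehicle-treated yeast cultures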; conditions: S. cerevisiae wt2 strain growth inhibition, active compounds read high
# Summary of the method: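 This strain belongs to a panel of yeast strains with defined genetic alterations in DNA damage repair or cell cycle control. Compounds are applied, and growth inhibition is measured against vehicle-treated cultures.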
# [12] = NCI Yeast Anticancer Drug Screen. Data for the mlh1 strain (AID 171);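 note: 0% = growth of vehicle-treated control cultures of the same strain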; conditions: S. cerevisiae mlh1 strain growth inhibition, active compounds read high
# Summary of the method: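 Growth of the mutant yeast strain after compound exposure, expressed as inhibition relative to vehicle-only controls.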
# [13] = NCI Yeast Anticancer Drug Screen. Data for the sgs1 strain (AID 173);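 note: 0% = growth of vehicle-only control cultures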; conditions: S. cerevisiae sgs1 mutant, active compounds read high
# Summary of the method: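 Growth of a yeast strain bearing a defined genetic alteration is measured after compound treatment. Inhibition is expressed relative to vehicle-only controls.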
# [14] = NCI Yeast Anticancer Drug Screen. Data for the mlh1 rad18 strain (AID 175); conditions: S. cerevisiae mlh1 rad18 strain growth inhibition, active compounds read high
# Summary of the method: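 Read-out is yeast growth inhibition, calculated against vehicle-only controls. The compound was applied to a strain engineered with DNA damage repair alterations.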
# [15] = NCI Yeast Anticancer Drug Screen. Data for the rad18 strain (AID 177); conditions: S. cerevisiae rad18 mutant growth inhibition, active compounds read high
# Summary of the method: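 Growth of the mutant yeast strain after compound exposure, normalised to vehicle-only cultures.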
# [16] = NCI Yeast Anticancer Drug Screen. Data for the rad14 strain (AID 159);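 note: 0% = growth of vehicle-treated control cultures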; conditions: S. cerevisiae rad14 strain growth inhibition, active compounds read high
# Summary of the method: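 Yeast cells carrying a defined DNA-repair defect were exposed to compounds, and growth inhibition was calculated relative to vehicle-treated control cultures.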
# [17] = at 5.0 µM (retest, dose inferred, filed as 0.5)
# [18] = at 50.0 µM (retest, dose inferred, filed as 5.0)
smiles,measurement,setting,value
COC(=O)/C=C(/C(=O)OC)C(Cl)(Cl)Cl,growth inhibition,[1]; at 1.2 µM,-32%
same,growth inhibition,[1]; at 3.7 µM,7%
same,growth inhibition,[1]; at 11.0 µM,47%
same,growth inhibition,[1]; at 33.0 µM,97% (active)
same,growth inhibition,[1]; at 100.0 µM,100% (active)
same,growth inhibition,[2]; at 1.2 µM,-1%
same,growth inhibition,[2]; at 3.7 µM,4%
same,growth inhibition,[2]; at 11.0 µM,34%
same,growth inhibition,[2]; at 33.0 µM,84% (active)
same,growth inhibition,[2]; at 100.0 µM,100% (active)
same,growth inhibition,[3]; at 1.2 µM,4%
same,growth inhibition,[3]; at 3.7 µM,-9%
same,growth inhibition,[3]; at 11.0 µM,24%
same,growth inhibition,[3]; at 33.0 µM,61%
same,growth inhibition,[3]; at 100.0 µM,84% (active)
same,growth inhibition,[4]; at 1.2 µM,3%
same,growth inhibition,[4]; at 3.7 µM,-3%
same,growth inhibition,[4]; at 11.0 µM,5%
same,growth inhibition,[4]; at 33.0 µM,59%
same,growth inhibition,[4]; at 100.0 µM,99% (active)
same,growth inhibition,[5]; at 1.2 µM,1%
same,growth inhibition,[5]; at 3.7 µM,4%
same,growth inhibition,[5]; [17],14%
same,growth inhibition,[5]; at 11.0 µM,33%
same,growth inhibition,[5]; at 33.0 µM,93% (active)
same,growth inhibition,[5]; [18],88% (active)
same,growth inhibition,[5]; at 50.0 µM,44.8%
same,growth inhibition,[5]; at 100.0 µM,99% (active)
same,growth inhibition,[6]; at 1.2 µM,2%
same,growth inhibition,[6]; at 3.7 µM,2%
same,growth inhibition,[6]; [17],7%
same,growth inhibition,[6]; at 11.0 µM,6%
same,growth inhibition,[6]; at 33.0 µM,44%
same,growth inhibition,[6]; [18],96% (active)
same,growth inhibition,[6]; at 50.0 µM,22.1%
same,growth inhibition,[6]; at 100.0 µM,98% (active)
same,growth inhibition,[7]; [17],23%
same,growth inhibition,[7]; [18],97% (active)
same,growth inhibition,[7]; at 50.0 µM,79.9% (active)
same,growth inhibition,[8]; at 1.2 µM,-5%
same,growth inhibition,[8]; at 3.7 µM,-3%
same,growth inhibition,[8]; at 11.0 µM,2%
same,growth inhibition,[8]; at 33.0 µM,45%
same,growth inhibition,[8]; at 100.0 µM,99% (active)
same,growth inhibition,[9]; [17],9%
same,growth inhibition,[9]; [18],95% (active)
same,growth inhibition,[9]; at 50.0 µM,67.5%
same,growth inhibition,[10]; at 1.2 µM,-4%
same,growth inhibition,[10]; at 3.7 µM,6%
same,growth inhibition,[10]; [17],-3%
same,growth inhibition,[10]; at 11.0 µM,23%
same,growth inhibition,[10]; at 33.0 µM,81% (active)
same,growth inhibition,[10]; [18],94% (active)
same,growth inhibition,[10]; at 50.0 µM,-0.7%
same,growth inhibition,[10]; at 100.0 µM,100% (active)
same,growth inhibition,[11]; at 1.2 µM,-1%
same,growth inhibition,[11]; at 3.7 µM,8%
same,growth inhibition,[11]; at 11.0 µM,33%
same,growth inhibition,[11]; at 33.0 µM,99% (active)
same,growth inhibition,[11]; at 100.0 µM,100% (active)
same,growth inhibition,[12]; at 1.2 µM,-3%
same,growth inhibition,[12]; at 3.7 µM,2%
same,growth inhibition,[12]; at 11.0 µM,5%
same,growth inhibition,[12]; at 33.0 µM,84% (active)
same,growth inhibition,[12]; at 100.0 µM,99% (active)
same,growth inhibition,[13]; at 1.2 µM,6%
same,growth inhibition,[13]; at 3.7 µM,14%
same,growth inhibition,[13]; at 11.0 µM,69%
same,growth inhibition,[13]; at 33.0 µM,97% (active)
same,growth inhibition,[13]; at 100.0 µM,100% (active)
same,growth inhibition,[14]; [17],70% (active)
same,growth inhibition,[14]; [18],97% (active)
same,growth inhibition,[14]; at 50.0 µM,40.9%
same,growth inhibition,[15]; at 1.2 µM,38%
same,growth inhibition,[15]; at 3.7 µM,87% (active)
same,growth inhibition,[15]; at 11.0 µM,95% (active)
same,growth inhibition,[15]; at 33.0 µM,98% (active)
same,growth inhibition,[15]; at 100.0 µM,99% (active)
COc1cc(/C=N/Nc2nnc3c4ccccc4c4ncccc4c3n2)cc(OC)c1OC,growth inhibition,[1]; at 1.2 µM,40%
same,growth inhibition,[1]; at 3.7 µM,51%
same,growth inhibition,[1]; at 11.0 µM,81% (active)
same,growth inhibition,[1]; at 33.0 µM,74% (active)
same,growth inhibition,[1]; at 100.0 µM,89% (active)
same,growth inhibition,[2]; at 1.2 µM,-22%
same,growth inhibition,[2]; at 3.7 µM,-1%
same,growth inhibition,[2]; at 11.0 µM,-1%
same,growth inhibition,[2]; at 33.0 µM,4%
same,growth inhibition,[2]; at 100.0 µM,9%
same,growth inhibition,[3]; at 1.2 µM,20%
same,growth inhibition,[3]; at 3.7 µM,36%
same,growth inhibition,[3]; at 11.0 µM,58%
same,growth inhibition,[3]; at 33.0 µM,80% (active)
same,growth inhibition,[3]; at 100.0 µM,84% (active)
same,growth inhibition,[4]; at 1.2 µM,0%
same,growth inhibition,[4]; at 3.7 µM,1%
same,growth inhibition,[4]; at 11.0 µM,3%
same,growth inhibition,[4]; at 33.0 µM,5%
same,growth inhibition,[4]; at 100.0 µM,6%
same,growth inhibition,[6]; at 1.2 µM,15%
same,growth inhibition,[6]; at 3.7 µM,1%
same,growth inhibition,[6]; [17],-2%
same,growth inhibition,[6]; at 11.0 µM,3%
same,growth inhibition,[6]; at 33.0 µM,9%
same,growth inhibition,[6]; [18],-5%
same,growth inhibition,[6]; at 50.0 µM,22.1%
same,growth inhibition,[6]; at 100.0 µM,11%
same,growth inhibition,[16]; at 1.2 µM,-1%
same,growth inhibition,[16]; at 3.7 µM,2%
same,growth inhibition,[16]; at 11.0 µM,5%
same,growth inhibition,[16]; at 33.0 µM,8%
same,growth inhibition,[16]; at 100.0 µM,14%
same,growth inhibition,[7]; [17],-5%
same,growth inhibition,[7]; [18],-2%
same,growth inhibition,[7]; at 50.0 µM,34%
same,growth inhibition,[9]; [17],-7%
same,growth inhibition,[9]; [18],-6%
same,growth inhibition,[9]; at 50.0 µM,47.8%
same,growth inhibition,[10]; at 1.2 µM,-1%
same,growth inhibition,[10]; at 3.7 µM,-1%
same,growth inhibition,[10]; [17],1%
same,growth inhibition,[10]; at 11.0 µM,-4%
same,growth inhibition,[10]; at 33.0 µM,-11%
same,growth inhibition,[10]; [18],-16%
same,growth inhibition,[10]; at 50.0 µM,6.55%
same,growth inhibition,[10]; at 100.0 µM,-8%
same,growth inhibition,[11]; at 1.2 µM,-5%
same,growth inhibition,[11]; at 3.7 µM,-1%
same,growth inhibition,[11]; at 11.0 µM,-2%
same,growth inhibition,[11]; at 33.0 µM,-3%
same,growth inhibition,[11]; at 100.0 µM,-4%
same,growth inhibition,[12]; at 1.2 µM,-1%
same,growth inhibition,[12]; at 3.7 µM,0%
same,growth inhibition,[12]; at 11.0 µM,-2%
same,growth inhibition,[12]; at 33.0 µM,3%
same,growth inhibition,[12]; at 100.0 µM,6%
same,growth inhibition,[13]; at 1.2 µM,2%
same,growth inhibition,[13]; at 3.7 µM,5%
same,growth inhibition,[13]; at 11.0 µM,4%
same,growth inhibition,[13]; at 33.0 µM,9%
same,growth inhibition,[13]; at 100.0 µM,10%
same,growth inhibition,[15]; at 1.2 µM,11%
same,growth inhibition,[15]; at 3.7 µM,8%
same,growth inhibition,[15]; at 11.0 µM,21%
same,growth inhibition,[15]; at 33.0 µM,29%
same,growth inhibition,[15]; at 100.0 µM,30%

# — PubChem BioAssay (NCI)
